Laboratory results published in PubChem BioAssay (NCATS).
Results filed as inconclusive are left out. Entries that show only a call come without a potency. Activity calls are given as the source filed them. Calls follow the shape of the dose curve; as a rule, active = well fitted cell-killing curve with a large enough effect; inconclusive = small, poorly fitted or top-dose-only effect; inactive = flat fitted curve, though single readings scatter.

experiment: Cell Viability - LYMP2-006 (AID 978); conditions: LYMP2-006 lymphoblastoid cell viability, qHTS; series mostly up to 92.2 µM; also: nearly all actives have a fitted effect of over 60% in size
From the text: NIH Chemical Genomics Center [NCGC]
NIH Molecular Libraries Screening Centers Network [MLSCN]
National Institutes of Environmental Health Sciences [NIEHS]
National Toxicology Program [NTP]
We have developed a 1536-well cell-based assay for quantitative high throughput screening (qHTS) against a number of cell lines to determine in vitro cytotoxicity of small molecules. This particular assay uses a human lymphoblastoid cell line (LYMP2-006) purchased from Coriell Institute for Medical Research.
NCGC Assay Protocol Summary:
The CellTiter-Glo luminescent cell viability assay (Promega) is a homogeneous method to measure the number of viable cells in culture. The end point readout of this assay is based on quantitation of intracellular ATP, an indicator of metabolic activity, using the luciferase reaction. Luciferase catalyzes the oxidation of beetle Luciferin to oxyluciferin and light in the presence of ATP. The luminescent signal is proportional to amount of ATP present.
Using the CellTiter-Glo luminescent cell viability assay, the amount of cellular ATP was measured in the lymphoblastoid cell line with complete culture medium following compound treatment for 24 hours. The assay was performed in opaque white Kalypsys 1536-well plates. In the screen, tetraoctylammonium bromide was used as positive control. Library compounds were measured for their ability to cause acute toxicity in the cell line, as reflected by a decrease in intracellular ATP levels, in a concentration-dependent manner. […] AC50 values were determined from concentration-response data modeled with the standard Hill equation.
qHTS protocol for CellTiter Glo lymphoblastoid cellular assay
[Step] [Parameter] [Value] [Description]
1. Reagent; 5 uL; 2500 lymphoblastoid cells/well
2. Time; 5 hr; 37 C incubation
4. Controls; 23 nL; Tetraoctylammonium bromide 6.4pM to 92 uM
5. Time; 24 hr; 37 C incubation
6. Reagent; 5 uL; CellTiter Glo reagent
7. Time; 30 min; Room Temperature
8. Detection; Luminescence; Viewlux plate reader
Keywords: cell viability, cytotoxicity, lymphoblastoid cell line, luminescence, NTPHTS, NTPHTS_NCGC, NIEHS, DSSTox, MLSMR, MLSCN, NIH Roadmap, qHTS, NCGC
Potency is read from the fitted curve at half-maximal effect.

Row | Compound | Potency
1 | Nc1ccc(C(=O)O)cc1 | inactive
2 | CC/C(=C(/CC)c1ccc(O)cc1)c1ccc(O)cc1 | inactive
3 | CN(C)/N=N/c1nc[nH]c1C(N)=O | inactive
4 | C=CCc1ccc(O)c(OC)c1 | inactive
5 | CC(=O)Oc1ccc(C(c2ccc(OC(C)=O)cc2)c2ccccn2)cc1 | inactive
6 | CCCCCCc1ccc(O)cc1O | inactive
7 | NC(=NCCCCCCN=C(N)/N=C(\N)Nc1ccc(Cl)cc1)/N=C(\N)Nc1ccc(Cl)cc1 | 39.8 µM (active)
8 | O=c1ccc2ccccc2o1 | inactive
9 | COC1=CC(=O)C[C@@H](C)[C@]12Oc1c(Cl)c(OC)cc(OC)c1C2=O | inactive
10 | C[C@]12CC[C@@H]3c4ccc(O)cc4CC[C@H]3[C@@H]1CC[C@@H]2O | inactive
11 | CC(=O)O[C@]1(C(C)=O)CC[C@H]2[C@@H]3C[C@H](C)C4=CC(=O)CC[C@]4(C)[C@H]3CC[C@@]21C | 39.8 µM (active)
12 | O=C1OC(c2ccc(O)cc2)(c2ccc(O)cc2)c2ccccc21 | inactive
13 | O=C(O)CCCCC(=O)O | inactive
14 | CC(C)(C)CC(C)(C)c1ccc(OCCOCC[N+](C)(C)Cc2ccccc2)cc1 | 25.1 µM (active)
15 | CC(O)C(=O)O (stereo not given) | inactive
